Measurements as given in PubChem BioAssay (NCI).
About 79,000 compounds went through this panel and 15% of them were active in at least one assay; those are over-represented in the sample as a whole. Unmarked numbers belong to inactive results. The source made the active and inactive calls. Cut-off read from the data, not from the text of the source: active = growth inhibition above about 70%; inactive = the rest.

Experiments:
[1] = NCI Yeast Anticancer Drug Screen. Data for the rad50 strain (AID 155);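 note: 0% = growth of vehicle-only cultures of the same strain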; settings: S. cerevisiae rad50 strain growth inhibition; at 50.0 µM; stronger effect = higher value
Method in brief: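 Readout: growth inhibition relative to vehicle-treated cultures. Compound exposure was carried out in a genetically defined yeast strain deficient in DNA damage repair.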

[2] = NCI Yeast Anticancer Drug Screen. Data for the mec2-1 strain (AID 157); settings: S. cerevisiae mec2-1 strain, at 50.0 µM, stronger effect = higher value
Method in brief: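 Yeast mec2-1 mutant treated with compound. Readout: growth inhibition vs vehicle controls.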

[3] = NCI Yeast Anticancer Drug Screen. Data for the sgs1 mgt1 strain (AID 161);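 note: 0% = growth of cultures given vehicle only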; settings: S. cerevisiae sgs1 mgt1 strain, at 50.0 µM, stronger effect = higher value
Method in brief: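 Read-out: growth inhibition vs vehicle controls. Cells: mutant yeast strain deficient in DNA damage repair.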

[4] = NCI Yeast Anticancer Drug Screen. Data for the cln2 rad14 strain (AID 165);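 note: 0% = growth equal to vehicle treated cultures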; settings: S. cerevisiae cln2 rad14 strain, at 50.0 µM, stronger effect = higher value
Method in brief: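 cln2 rad14 yeast strain; compound exposure; growth inhibition read vs vehicle controls.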

[5] = NCI Yeast Anticancer Drug Screen. Data for the bub3 strain (AID 167); settings: S. cerevisiae bub3 mutant strain, at 50.0 µM, stronger effect = higher value
Method in brief: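 Readout: yeast growth inhibition, expressed relative to vehicle-only wells. The test organism is a mutant strain from a panel with lesions in DNA repair or checkpoint genes.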

[6] = NCI Yeast Anticancer Drug Screen. Data for the mlh1 rad18 strain (AID 175); settings: S. cerevisiae mlh1 rad18 strain growth inhibition; at 50.0 µM; stronger effect = higher value
Method in brief: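 Yeast w/ defined DNA-repair lesions; compound exposure; growth vs vehicle controls → % inhibition.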

Compound	growth inhibition [1]	growth inhibition [2]	growth inhibition [3]	growth inhibition [4]	growth inhibition [5]	growth inhibition [6]
CCCC(O)C(C)(C)C (stereo unspecified)	-35.7%	-67.5%	-51.6%	-11.2%	-43.5%	-42%
COc1ccccc1NC(=O)C(=O)C(c1cnc2ccc([N+](=O)[O-])cc2n1)[N+](=O)[O-] (stereo unspecified)	16.2%	-3.4%	6.3%	18.5%	7.6%	-0.2%
CCC(C)C(=O)OCC1(c2ccc(C)cc2OC(=O)C(C)C)CO1 (stereo unspecified)	15.7%	-2.45%	19.2%	-1%	-6%	12.2%
COC(=O)c1ccccc1N=Cc1ccc(N(CCC#N)S(=O)(=O)c2ccccc2)cc1	-2.05%	13.3%	-6.15%	18.2%	20.3%	15.9%
Nc1cccc(CC(N)C(=O)O)c1 (stereo unspecified)	-1.95%	-5.55%	-8.7%	-44.1%	-4.5%	1.7%
COc1cc(S(=O)(=O)O)ccc1N=N/C(=N\Nc1ccc(S(=O)(=O)O)cc1OC)C(N)=O	-42.1%	5.55%	8.9%	18.6%	-1.95%	7.7%
O=C1c2ccccc2C(=O)N1Nc1ccccc1	6.6%	3.2%	7.45%	-8.1%	3.1%	16.5%
CC1(C)CC(=O)C2(C)C(C1O)C2C1C2C(O)C(C)(C)CC(=O)C21C (stereo unspecified)	-11.2%	3.25%	-5.3%	-6.75%	8.2%	-16.1%
O=c1[nH]cnc2c1sc(=S)n2-c1ccccc1	7.15%	-10.5%	10.2%	6.7%	-12.3%	-2.4%
NC(=O)NC(Cc1ccccc1)(C(=O)O)c1ccccc1 (stereo unspecified)	6.55%	6.15%	35.9%	-0.75%	24.4%	20.4%
CCCc1nnnn1C12CC3CC(CC(C3)C1)C2	30.6%	18.8%	2.15%	2.2%	18.3%	28.1%
CNC(=S)C(N)CCCC1NC(=S)N(C)C1=O (stereo unspecified)	7%	6.8%	-21.9%	16.7%	8.95%	0.7%
CC(=O)Nc1cc(NC(C)=O)c(N=O)c(NC(C)=O)n1	-19.5%	-13.2%	-0.7%	-3.45%	-15.8%	7.35%
Cc1ccc(S(=O)(=O)OCOS(=O)(=O)c2ccc(C)cc2)cc1	23.1%	22.2%	4.95%	3.15%	-34.4%	-25.2%
Cc1ccc(CCC=O)cc1	30.6%	-4.1%	17.4%	-37.9%	-8.5%	29.4%
CC(Cl)(CCC(Cl)C(C)(C)Cl)C(=O)CBr (stereo unspecified)	89% (active)	92.7% (active)	92.8% (active)	91.3% (active)	92.3% (active)	93.2% (active)
CC1(C)C(=O)N2c3ccccc3C3(CC(N4C(=O)c5ccccc5C4=O)C(=O)O3)C2N1C(=O)OCc1ccccc1 (stereo unspecified)	26.1%	13.8%	9.35%	15.2%	14.1%	-13.1%
O=C1Nc2ccccc2C1O (stereo unspecified)	7.15%	3.3%	-37.5%	-17.7%	11.1%	-4.2%
CC(C)OC(=O)Oc1ccc(Cl)cc1Cl	6.2%	-19.1%	10.1%	-47.2%	-9.95%	3.45%
Nc1nc(N)c(-c2ccc(Cl)cc2)c(CNc2cccc([N+](=O)[O-])c2)n1	90.9% (active)	91.3% (active)	97.7% (active)	95% (active)	98.1% (active)	99.2% (active)
O=C1Cc2ccccc2NC(c2ccccc2)C1S(=O)(=O)c1ccccc1 (stereo unspecified)	7.05%	4.35%	9.3%	-2.15%	-0.05%	19.6%

Compound	growth inhibition [1]	growth inhibition [2]	growth inhibition [3]	growth inhibition [4]	growth inhibition [5]	growth inhibition [6]
O=c1n(-c2ccccc2)c(=O)n2n1C1C=CC2C23C=CC12CCCC3 (stereo unspecified)	13.8%	7.85%	9.05%	12%	26.2%	22.8%
CCCCCc1ccccn1	0.9%	19.1%	-25.4%	-29.3%	12.1%	-11.2%
CC(C)C1CCC(C)(C(=O)Oc2ccccc2-c2ccccc2)C1 (stereo unspecified)	13.1%	23.4%	9.75%	-11.6%	22.2%	13.6%
CCOC1(c2ccccc2)OC(=O)c2ccccc21 (stereo unspecified)	18.9%	3.15%	9.8%	16.7%	2.4%	11.7%
O=C(O)c1cc2oc3ccccc3c2cc1O	2.4%	-7.5%	18.6%	4.4%	2.4%	23.3%
COc1cccc(C(=O)C(CCC#N)c2ccccc2)c1 (stereo unspecified)	24.8%	18.5%	31.4%	20.9%	42.8%	9.75%
NC(N)=NCC1CCCCCCN1 (stereo unspecified)	-9.2%	-20.7%	-21.1%	18.6%	-12.6%	12.9%
O=C(C[n+]1cccc(C(=O)Nc2ccccc2)c1)Nc1ccc(Cl)cc1	-2.65%	-0.7%	-2.35%	0.35%	6.7%	7.35%
CCOC(=O)c1c(C(=O)Nc2ccccc2)c(-c2ccccc2)n(NC(N)=O)c1C	5.25%	5.95%	0.5%	-2.4%	0.85%	2.95%
C=CCOc1ccccc1C	-21.9%	-29.9%	-0.85%	8.1%	-21.7%	-14.9%
C=C(C)C1CCC2(CO)C(O)CC3(C)C(CCC4C5(C)CCC(O)C(C)(C)C5CCC43C)C12 (stereo unspecified)	14.5%	7.45%	-8.75%	2.95%	15.6%	-6.6%
CN(C)C(CN)CC1=C(CC(CN)N(C)C)CCC1 (stereo unspecified)	-15.5%	5.25%	-5.5%	-1%	-5.25%	17.6%
COc1ccc(CC(N)C(=O)N2CCCCC2)cc1 (stereo unspecified)	8.45%	0.8%	13.2%	8.15%	8.4%	6.75%
CC(C)(C)C(=O)[CH-]C(=O)C(C)(C)C.CC(C)(C)C(=O)[CH-]C(=O)C(C)(C)C.CN(C)c1ccc([O-])cc1.CN(C)c1ccc([O-])cc1.[Ti+4]	-20.8%	-16.5%	-12.2%	12.2%	5.4%	-11.2%
O=C(Sc1c(-c2ccccc2)c(=O)n(-c2ccccc2)c(=S)n1-c1ccccc1)c1ccc(Cl)cc1	2.75%	3.9%	16.1%	-4.35%	5.4%	12.8%
O=C1c2ccccc2-c2c1c1ccccc1c(=O)n2Cc1ccccc1	6.1%	-14.2%	2.85%	8.05%	-16.9%	-63.8%
CC(=O)OC/C=C1/CC[C@H]2[C@@H]3CCC4=CC(=O)CC[C@]4(C)[C@H]3[C@@H](O)C[C@]12C	26.4%	-4.25%	8.65%	-31.4%	13.4%	26.9%
c1ccc2c3c(ccc2c1)CCCC3	7.5%	-2.15%	2.9%	-8%	15.9%	0.7%
CCCC1(C)COC(C)(CCC)OC1 (stereo unspecified)	-31.6%	-8.3%	-17.9%	-34.4%	-16.9%	-0.45%
CCC(C(C)=O)C(C)C (stereo unspecified)	5.2%	6.55%	8.6%	7.2%	-2%	13.3%
